Relative cell viability data for nine compounds are collected here from the supplement of paper PMC7184167.

The structures appear in SMILES notation. Structures can show the parent of a compound that is named as a salt.

The test system of this assay is replication-induced senescent mouse newborn dermal fibroblasts (NBF). Kind of assay: relative cell viability of senescent cells (fraction); higher = less killing of senescent cells. To be noted: 1 µM; 3 days. The method, then: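 Replication-induced senescent newborn mouse skin fibroblasts (NBFs) in 24-well plates were treated with a Selleck FDA-approved drug library at 1 µM for 3 days.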
As for `CCN(CCO)CCCOc1ccc2c(Nc3cc(CC(=O)Nc4cccc(F)c4)[nH]n3)ncnc2c1` [Barasertib (AZD1152-HQPA)], the relative cell viability came out at 1.
With `CO[C@H]1/C=C/O[C@@]2(C)Oc3c(C)c(O)c4c(O)c(c5c(nc6cc(C)ccn65)c4c3C2=O)NC(=O)/C(C)=C\C=C\[C@H](C)[C@H](O)[C@@H](C)[C@@H](O)[C@@H](C)[C@H](OC(C)=O)[C@@H]1C` [Rifaximin] the figure was 0.971; with `C#CCC(Cc1cnc2nc(N)nc(N)c2n1)c1ccc(C(=O)N[C@@H](CCC(=O)O)C(=O)O)cc1` (some centres undefined) [Pralatrexate], 0.863; with `Cc1nc(=O)c2cc(CN(C)c3ccc(C(=O)N[C@@H](CCC(=O)O)C(=O)O)s3)ccc2[nH]1` [Raltitrexed], 0.916.
In turn, `CC(=O)OCC[N+](C)(C)C` [Acetylcholine Chloride] had a relative cell viability of 0.052.
In the case of `Cc1cnc(C(=O)NCCc2ccc(S(=O)(=O)NC(=O)NC3CCCCC3)cc2)cn1` [Glipizide] it was 0.23; in that of `CN(C)CCC(c1ccc(Cl)cc1)c1ccccn1` (centres undefined) [Chlorpheniramine Maleate], 0.208; in that of `C=CC[N+]1([C@H]2C[C@H]3[C@@H]4CC[C@H]5C[C@H](O)[C@@H](N6CCOCC6)C[C@]5(C)[C@H]4CC[C@]3(C)[C@H]2OC(C)=O)CCCC1` [Rocuronium Bromide], 0.939.
In turn, `CCOc1cc2ncc(C#N)c(Nc3ccc(F)c(Cl)c3)c2cc1NC(=O)/C=C/CN(C)C` [Pelitinib (EKB-569)] yielded a relative cell viability of 1.01.
